In PubChem BioAssay one finds z-score and composite z-score data, which are given here for nine compounds.

Activity calls are given as the source filed them.

Experiment [1] can be described thus: compound effects on lung adenocarcinoma cell viability – A549, calcein-AM fluorescence, 48 h, basal, profiling panel (AID 1162). Also: test concentration not given here. To be noted: higher = more signal.
A short description of experiment [2]: compound effects on differentiated 3T3-L1 adipocyte viability – cell-based, 3T3-L1 adipocytes, calcein-AM fluorescence, 48 h, basal, profiling panel (AID 1163). Also: test concentration not given here. To be noted: 3T3-L1 adipocytes viability, higher = more signal.
The nature of experiment [3]: compound effects on hepatocellular carcinoma cell viability – HepG2, calcein-AM fluorescence, 48 h, basal, profiling panel (AID 1164). Also: test concentration not given here. Conditions: higher = more signal.
A short description of experiment [4]: compound effects on multiple myeloma cell viability – MM1S, calcein-AM fluorescence, 48 h, basal, profiling panel (AID 1165). Also: test concentration not given here. Conditions: higher = more signal.
Experiment [5] is described as follows: calcein-AM signal in unstimulated myeloma cells – cell-based, calcein-AM fluorescence, 48 h, PK04 Diversity Set, profiling panel (AID 1166).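 Also: cells grown under basal conditions without added stimulus; test concentration not given here.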 Conditions: RPMI8226 myeloma viability, higher = more signal.
The nature of experiment [6]: JC-1 mitochondrial signal, unstimulated HepG2 cells – cell-based, JC-1 fluorescence, 24 h, 100 nL compound, profiling panel (AID 1167). Also: test concentration not given here. Conditions: HepG2 mitochondrial potential, higher = more signal.
Experiment [7] can be described thus: JC-1 mitochondrial signal, unstimulated adipocytes – cell-based, JC-1 fluorescence, 3T3-L1 adipocytes, 24 h, 100 nL compound, profiling panel (AID 1168). Also: test concentration not given here. To be noted: JC-1 mitochondrial fluorescence, higher = more signal, called active from +8 up or from −8 down.
Experiment [8] in a line: JC-1 mitochondrial signal, unstimulated myeloma cells – cell-based, JC-1 fluorescence, RPMI8226, 24 h, 100 nL compound, profiling panel (AID 1169). Also: test concentration not given here. Conditions: JC-1 mitochondrial potential fluorescence, higher = more signal.
The nature of experiment [9]: JC-1 mitochondrial signal, unstimulated MM1S myeloma – cell-based, JC-1 fluorescence, 24 h, 100 nL compound, profiling panel (AID 1170). Also: test concentration not given here. Conditions: MM1S mitochondrial potential, higher = more signal.
Experiment [10] is described as follows: resazurin metabolic signal in A549 cells – cell-based, resazurin fluorescence, 24 h, PK04 Diversity Set, profiling panel (AID 1171). Also: test concentration not given here. Conditions: A549 viability, higher = more signal, called active from +8 up or from −8 down. For orientation: Alamar Blue is a resazurin reagent that responds to reducing activity.
Experiment [11] in a line: resazurin metabolic signal in HepG2 cells – cell-based, resazurin fluorescence, 24 h, PK04 Diversity Set, profiling panel (AID 1172). Also: test concentration not given here. To be noted: HepG2 viability, higher = more signal.
The nature of experiment [12]: budding yeast growth changes without added modifier – OD600, strain BY4716, 24 h, basal condition, primary screen (AID 1173). To be noted: S. cerevisiae BY4716 growth, OD600, 24 h; higher = more signal, called active from +8 up or from −8 down.
Experiment [13] in a line: viability profiling in MM1S myeloma cells – cell-based, resazurin fluorescence, basal, 24 h, PK04 Diversity Set, profiling panel (AID 1174). Also: test concentration not given here. To be noted: higher = more signal, called active from +8 up or from −8 down.
Experiment [14] concerns the target Dihydroorotate dehydrogenase (quinone), mitochondrial (Plasmodium falciparum (isolate 3D7)) (UniProt Q08210). Description: inhibition of P. falciparum DHODH – biochemical, C-terminal His tag, absorbance 600 nm, primary screen (AID 1175).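 Also: recombinant parasite enzyme with a five histidine tag at its C terminus; test concentration not given here.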 To be noted: PfDHODH enzyme, DCIP absorbance 600 nm; higher = more signal, called active from +8 up or from −8 down.
Experiment [15] can be described thus: growth modulation of vineyard yeast isolate – strain RM11-1a, OD600, basal, 24 h, primary screen (AID 1177).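 Also: cultures grown under basal conditions with no added stressor; test concentration not given here.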 Conditions: S. cerevisiae RM11-1a growth, OD600, 24 h; higher = more signal, called active from +8 up or from −8 down.
Experiment [16] can be described thus: growth of efflux-deficient E. coli DRC39 – strain DRC39, OD650, 24 h, E. coli filamentation inducers, primary screen (AID 1178).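 Also: growth measured as culture turbidity by optical density at 650 nm; test concentration not given here.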 To be noted: E. coli DRC39 acrAB, higher = more signal, called active from +8 up or from −8 down.
Experiment [17] is described as follows: growth of efflux-deficient E. coli DRC39 – strain DRC39, OD650, 48 h, E. coli filamentation inducers, primary screen (AID 1179).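 Also: screen aims at cell division blockers that make cells filament.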 To be noted: E. coli DRC39 delta-acrAB growth, higher = more signal, called active from +8 up or from −8 down.
A short description of experiment [18]: viability profiling in RPMI8226 myeloma cells – cell-based, resazurin fluorescence, basal, 24 h, PK04 Diversity Set, profiling panel (AID 1180).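 Also: RPMI8826 multiple myeloma cell line at 5000 cells per well; test concentration not given here.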 Conditions: higher = more signal.
Experiment [19] deals with E3 ubiquitin-protein ligase XIAP (Homo sapiens) (UniProt P98170). Description: small molecules binding XIAP protein – biophysical, small-molecule microarray, fluorescence 635 nm, primary screen (AID 1181).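 Also: score merges 667 nm emission and signal to noise over triplicate slides.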 Conditions: higher = more signal.
Chain of E3 ubiquitin-protein ligase XIAP (Homo sapiens) (P98170 whole entry, looked up): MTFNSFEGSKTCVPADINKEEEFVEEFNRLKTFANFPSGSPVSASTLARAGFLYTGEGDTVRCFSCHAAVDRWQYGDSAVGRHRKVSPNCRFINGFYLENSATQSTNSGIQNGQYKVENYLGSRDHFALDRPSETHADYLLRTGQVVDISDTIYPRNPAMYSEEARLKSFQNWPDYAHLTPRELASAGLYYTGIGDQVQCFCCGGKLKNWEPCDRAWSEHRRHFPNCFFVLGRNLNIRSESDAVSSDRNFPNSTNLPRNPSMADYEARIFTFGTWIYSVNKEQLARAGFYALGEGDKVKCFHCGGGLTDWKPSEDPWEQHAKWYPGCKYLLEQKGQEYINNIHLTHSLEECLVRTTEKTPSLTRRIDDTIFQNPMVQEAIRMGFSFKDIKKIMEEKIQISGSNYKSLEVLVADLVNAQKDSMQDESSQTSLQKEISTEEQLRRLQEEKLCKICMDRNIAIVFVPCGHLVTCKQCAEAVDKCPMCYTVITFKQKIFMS

Chain of Dihydroorotate dehydrogenase (quinone), mitochondrial (Plasmodium falciparum (isolate 3D7)) (Q08210 whole entry, looked up): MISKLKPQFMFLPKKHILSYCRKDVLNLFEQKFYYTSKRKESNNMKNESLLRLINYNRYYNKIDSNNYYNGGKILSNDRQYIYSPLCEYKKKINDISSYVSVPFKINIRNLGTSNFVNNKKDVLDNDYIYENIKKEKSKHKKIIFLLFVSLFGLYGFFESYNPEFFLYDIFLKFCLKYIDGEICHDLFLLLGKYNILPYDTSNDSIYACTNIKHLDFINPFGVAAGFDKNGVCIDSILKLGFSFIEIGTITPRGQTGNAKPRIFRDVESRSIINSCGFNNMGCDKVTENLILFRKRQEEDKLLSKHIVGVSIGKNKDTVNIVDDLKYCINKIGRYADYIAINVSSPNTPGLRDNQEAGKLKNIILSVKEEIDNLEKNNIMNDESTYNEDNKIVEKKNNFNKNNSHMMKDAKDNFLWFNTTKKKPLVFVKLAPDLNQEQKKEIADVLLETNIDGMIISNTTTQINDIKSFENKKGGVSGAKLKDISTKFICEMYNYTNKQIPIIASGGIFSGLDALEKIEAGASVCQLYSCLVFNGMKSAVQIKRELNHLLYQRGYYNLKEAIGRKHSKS

Consider `Cc1ccc(S(=O)(=O)N[C@H]2COC(=O)CC=C[C@H](C)COC(=O)N[C@@H](C)C(=O)CC=C[C@@H]2C)cc1`, for which the z-score in experiment [1] was -0.235; in experiment [2], 0.538; in experiment [3] it was 0.984; in [4], 0.399; in experiment [5], -0.558; in experiment [6], 1.27. Also, the z-score is 0.946 (inactive) in [7]; -0.614 in experiment [8]; 0.809 in experiment [9]; 0.333 (inactive) in experiment [10]; 0.115 in [11]; -0.949 (inactive) in experiment [12]. For the same compound, the z-score in experiment [13] was 1.71 (inactive); in experiment [15], -0.698 (inactive); in experiment [16], 0.583 (inactive); in experiment [17], 0.286 (inactive); in [18] it was 1.06. Further, the composite z-score in experiment [14] was 0.32 (inactive); in [19], -0.0282.

As for `CN1CCC(CCCO)=CC1C1CC1` (stereo unspecified), the z-score is 0.4 in experiment [1]; 0.852 in experiment [2]; -0.879 in experiment [3]; -0.833 in [4]; 0.174 in experiment [5]; 1.32 in experiment [6]. Also, the z-score is 0.57 (inactive) in experiment [7]; 0.201 in experiment [8]; 0.389 in experiment [9]; -0.0682 (inactive) in experiment [10]; 0.413 in [11]; -0.821 (inactive) in experiment [12]. In addition, the z-score in experiment [13] was 1.18 (inactive); in [15], -1.57 (inactive); in experiment [16] it was 0.887 (inactive); in [17], 0.611 (inactive); in experiment [18], 0.63. Further, the results for the composite z-score in [14] and in experiment [19] were -1.13 (inactive) and 0.77, respectively.

For `COC(=O)C[C@H]1O[C@]2(C(=O)N(C)c3ccccc32)[C@@H](C)[C@@H]1[Si](C)(C)c1ccc(OC)cc1`, the z-score in experiment [1] was -0.437; in [2], 2.54; in experiment [3], -0.125; in experiment [4] it was -0.128; in [5], -2.98; in experiment [6], 0.441. Further, the z-score is 1.24 (inactive) in [7]; -0.636 in [8]; 1.05 in [9]; -0.767 (inactive) in experiment [10]; -0.0652 in experiment [11]; -4.08 (inactive) in [12]. The z-score in experiment [13] was 0.504 (inactive); in [15], -1.41 (inactive); in [16], 2.5 (inactive); in experiment [17] it was 0.871 (inactive); in experiment [18], 0.452. For the same compound, the composite z-score was 0.939 (inactive) in [14] and 0.0942 in experiment [19].

As to `CO[C@H]1COC(=O)[C@H](C)NC(=O)CC=C[C@@H](C)[C@H](NS(=O)(=O)c2ccc(C)cc2)COC(=O)CC=C[C@@H]1C`, the z-score was -0.199 in [1]; 1.76 in experiment [2]; -0.261 in experiment [3]; 0.436 in [4]; 0.769 in [5]; 0.645 in experiment [6]. Also, the z-score in experiment [7] was -0.236 (inactive); in experiment [8], -0.081; in experiment [9], 0.753; in experiment [10], 0.317 (inactive); in experiment [11], 0.072; in [12] it was -1.57 (inactive). In addition, the z-score in experiment [13] is 1.19 (inactive); in experiment [15] it was -0.724 (inactive); in experiment [16], 0.127 (inactive); in [17], -0.244 (inactive); in experiment [18] it was 0.945. Also, the values for the composite z-score in [14] and in experiment [19] were -0.253 (inactive) and 0.023, respectively.

Consider `O=C(NCC(O)CO)[C@]1(Cc2ccccc2)N=C(c2ccc(OCCCO)cc2)O[C@@H]1c1ccccc1` (stereo partly specified), for which the z-score in [1] was -0.798; in experiment [2] it was 1.91; in experiment [3], -2.22; in [4] it was -1.26; in experiment [5], -1.08; in experiment [6], -1.81. Besides, the z-score in [7] was 1.03 (inactive); in [8], 0.159; in experiment [9] it was 0.245; in [10], 0.519 (inactive); in [11] it was 0.206; in experiment [12] it was -3.32 (inactive). The z-score is 1.71 (inactive) in experiment [13]; -0.989 (inactive) in experiment [15]; 2.22 (inactive) in [16]; 0.235 (inactive) in [17]; 0.761 in [18]. The composite z-score in experiment [14] was 0.287 (inactive); in experiment [19] it was 0.0251.

Take `CCCCO[C@H]1C[C@H]2C(Br)=C[C@@]1(CO)C(=O)[C@]21CO1`: the z-score in experiment [1] was 0.491; in [2] it was 0.53; in experiment [3], -0.337; in [4] it was -0.997; in experiment [5], -0.545; in experiment [6], 0.76. The z-score in experiment [7] was 1.33 (inactive); in experiment [8], -1.12; in experiment [9], 0.149; in [10] it was 0.6 (inactive); in experiment [11], 1.24; in experiment [12], -3.84 (inactive). Besides, the z-score in experiment [13] is 1.07 (inactive); in experiment [15], -1.86 (inactive); in experiment [16] it was 2.66 (inactive); in [17], 1.48 (inactive); in experiment [18] it was 0.999. Further, the values for the composite z-score in [14] and in experiment [19] were -0.343 (inactive) and -0.02, respectively.

On to `Cc1ccc(N2C(=O)c3ccccc3[C@@H](C(=O)NCc3ccccc3)[C@@H]2c2ccc(CO)cc2)nc1`, for which the z-score in [1] is 1.08; in experiment [2] it was 1.14; in experiment [3] it was -0.296; in experiment [4], 0.2; in [5], 1.18; in experiment [6], 0.532. Further, the z-score in [7] was 1.07 (inactive); in experiment [8] it was 0.0567; in [9], 0.202; in experiment [10] it was 0.737 (inactive); in [11], 0.138; in experiment [12], 0.0819 (inactive). Moreover, the z-score in experiment [13] was 1.36 (inactive); in experiment [15], 1.11 (inactive); in [16], -0.0753 (inactive); in experiment [17], -0.0787 (inactive); in experiment [18], 1.06. In addition, the composite z-score in experiment [14] was 0.787 (inactive); in experiment [19], 0.02.

For `COCCOC(=O)N1C(=O)[C@@]2(c3cc(C#CC4(O)CCCCCC4)ccc31)[C@H](C(=O)N1CCCCCCC1)[C@H]1C(=O)O[C@H](c3ccccc3)[C@H](c3ccccc3)N1[C@@H]2c1ccc(O)cc1`, the z-score is -0.475 in experiment [1]; 2.45 in experiment [2]; -0.0416 in experiment [3]; -0.747 in experiment [4]; -0.733 in [5]; -0.355 in experiment [6]. For the same compound, the z-score is 1.16 (inactive) in experiment [7]; -0.861 in experiment [8]; -0.219 in experiment [9]; 0.627 (inactive) in experiment [10]; 0.1 in [11]; -0.975 (inactive) in experiment [12]. The z-score is 1.57 (inactive) in experiment [13]; 0.322 (inactive) in experiment [15]; 0.286 (inactive) in experiment [16]; 0.264 (inactive) in [17]; 0.868 in experiment [18]. Also, the composite z-score in [14] was 0.0505 (inactive); in [19] it was 0.154.

`C[C@@H]1NC(=O)CC=C[C@@H](C)[C@@H]2C=C[C@H](O)[C@@H](COC(=O)[C@H](C)NC(=O)CC=C[C@@H](C)[C@@H]3C=C[C@H](O)[C@@H](COC1=O)O3)O2`: the z-score in experiment [1] was 0.362; in [2], 1.59; in experiment [3] it was -0.195; in [4] it was 0.188; in [5] it was -1.38; in experiment [6], 1.1. In addition, the z-score was 0.863 (inactive) in experiment [7]; 0.21 in experiment [8]; 0.665 in experiment [9]; -0.756 (inactive) in experiment [10]; -0.0969 in experiment [11]; -2.21 (inactive) in [12]. Besides, the z-score in [13] was 0.668 (inactive); in [15], -1.76 (inactive); in [16], 0.953 (inactive); in [17], 0.264 (inactive); in experiment [18], 0.526. Moreover, the composite z-score is 0.633 (inactive) in [14] and -0.135 in [19].
